Screening data from PubChem BioAssay.
CHT PAM – allosterically activates the human high affinity choline transporter. B-score at 10 µM. 310,000 compounds, 0.49% hits. Q9GZV3. CHT-expressing cells, membrane potential dye, choline EC20; hits give high values; LV-AA mutant CHT in HEK293 cells;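 active = initial fluorescence not abnormally high and integrated response B-score, plate-corrected, over 3 SD above library mean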
Target sequence (Q9GZV3 whole entry, looked up): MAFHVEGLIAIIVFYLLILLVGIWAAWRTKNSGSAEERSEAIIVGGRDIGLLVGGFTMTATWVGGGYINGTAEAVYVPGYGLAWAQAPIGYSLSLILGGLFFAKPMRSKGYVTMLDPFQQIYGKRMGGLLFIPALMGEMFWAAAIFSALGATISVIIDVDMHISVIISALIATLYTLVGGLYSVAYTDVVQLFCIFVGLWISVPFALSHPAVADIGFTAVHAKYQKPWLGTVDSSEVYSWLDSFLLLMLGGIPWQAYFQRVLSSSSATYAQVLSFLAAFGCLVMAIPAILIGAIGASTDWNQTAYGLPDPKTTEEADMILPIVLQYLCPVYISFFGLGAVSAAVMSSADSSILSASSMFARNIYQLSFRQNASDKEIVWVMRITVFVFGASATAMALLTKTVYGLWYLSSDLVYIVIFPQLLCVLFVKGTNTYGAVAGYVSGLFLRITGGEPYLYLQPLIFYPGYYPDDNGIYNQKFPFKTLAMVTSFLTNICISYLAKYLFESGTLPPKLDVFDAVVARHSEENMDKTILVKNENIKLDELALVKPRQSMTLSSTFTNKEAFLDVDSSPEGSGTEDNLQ
H9c2 TAG inh – inhibitors of triacylglycerol accumulation. H9c2 cells, Nile Red lipid (TAG) fluorescence; cells loaded with 200 µM oleic acid. inhibition, % at 12.5 µM. 230,000 compounds, 0.66% hits;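 active = pattern-corrected inhibition of lipid staining of at least 50% with the nuclear-stain viability signal not falling by more than 50%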
beta cell repl – MIN6 beta-cell proliferation induction. AID 2380. proliferation, % at 10 µM. MIN6 cells proliferation, ATPlite luminescence, 48 h; cells starved in 0.2% serum; 100% = growth in 10% serum. 330,000 compounds, 0.29% hits;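 active = compounds whose signal lies at least 3.5 SD above the mean of all wells on their plate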
CHT block – inhibitors of human choline transporter CHT. Q9GZV3. CHT-expressing cells, membrane potential dye, choline response; hits give low values. B-score at 10 µM. 310,000 compounds, 0.86% hits. AID 488975;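 active = B-score over 3 SD under the library average, and starting fluorescence ratio not unusually high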;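 note: choline stimulus applied at its EC90 after an EC20 pre-addition; B-score computed on integrated fluorescence ratio after choline addition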
CHT activ conf – human CHT activation, confirmatory screen; activation, % at 10 µM; 2,500 compounds, 91% hits; shares compounds with CHT PAM; CHT-expressing cells, membrane potential dye fluorescence (FDSS); % of choline EC20–EC90 response window; HEK293 expressing CHT LV-AA mutant; choline added at its EC20; AID 504833;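 active = primary screen active, with duplicate mean activation above negative control mean plus 3 SD, cut at about 11% in these data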
HEK293 MP dye – counter-screen for CHT activators: effect in parental HEK293 cells | 2,500 compounds, 62% hits | membrane potential dye fluorescence (FDSS); measured after EC20 choline addition | shares compounds with CHT PAM | ratio readout change at 10 µM, hits read low;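 active = duplicate-averaged ratio beyond 3 SD from buffer wells, up or down, though filed actives are nearly all decreases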
H9c2 TAG conf – triacylglycerol accumulation inhibition, confirmation; shares compounds with H9c2 TAG inh; H9c2 lipid accumulation, Nile Red fluorescence; cells loaded with 200 µM oleic acid; inhibition, % at 12.5 µM; 990 compounds, 71% hits; AID 651629;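 active = mean inhibition across replicates of 40% or more; inactive = mean inhibition below 40%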
Numbers stand for hits. Compounds with a hit are over-represented: about 1.7% of the library has one in this group of screens.

For CCN(CC)CCCN(C(=O)c1cccs1)c1nc(-c2ccc(OC)cc2)cs1 the results were CHT PAM 6.3, H9c2 TAG inh 55, beta cell repl inactive, CHT block inactive, CHT activ conf 48, HEK293 MP dye -47 and H9c2 TAG conf 47.
For CS(=O)(=O)Nc1ccc2c(c1)C(=O)OC2 the results were CHT PAM inactive, H9c2 TAG inh inactive, beta cell repl inactive and CHT block inactive.
Screening Cc1cnc(C(=O)Nc2cccc3ncccc23)cn1 returned CHT PAM 7.99, H9c2 TAG inh inactive, beta cell repl inactive, CHT block inactive, CHT activ conf 42.6 and HEK293 MP dye -47.4.
Screening CC1Nc2ccc(C(=O)NC3CCCCC3)cc2NC1=O (centres undefined) returned CHT PAM inactive, beta cell repl inactive and CHT block inactive.
Screening Cc1cc(NC(=O)CSc2nc(C(C)(C)C)nc3ccccc23)no1 returned CHT PAM inactive, H9c2 TAG inh inactive, beta cell repl inactive and CHT block inactive.
Screening COC(=O)c1ccc(N2CCN(C)CC2)c(NC(=O)COc2ccccc2Cl)c1 returned CHT PAM inactive, beta cell repl inactive and CHT block inactive.
Screening Cc1cc(OCC(=O)NCCCn2ccnc2)c2c(C)cc(=O)oc2c1 returned CHT PAM 7.1, beta cell repl inactive, CHT block inactive, CHT activ conf 65 and HEK293 MP dye -56.
Cc1cccn2c(CN3CCNC(=O)CC3)c(C(=O)N(C)CCc3ccccc3)nc12 was read as CHT PAM inactive, H9c2 TAG inh inactive, beta cell repl inactive, CHT block inactive, CHT activ conf inactive and HEK293 MP dye inactive.
O=C(O)CCC(=O)Nc1ccc(-c2nc3ccc(C(=O)c4ccccc4)cc3[nH]2)cc1 was read as CHT PAM inactive, H9c2 TAG inh inactive, beta cell repl inactive and CHT block inactive.
Screening COc1ccc(-n2cc(CN3CCCC3)c(-c3cccc(F)c3)n2)cc1 returned CHT PAM inactive, H9c2 TAG inh 80.1, beta cell repl inactive, CHT block inactive and H9c2 TAG conf inactive.
`CCC(C)(C)NC(=O)C(c1ccc(OC)cc1)N(CC1CCCO1)C(=O)CCC(=O)Nc1cc(C)on1` (centres undefined) gave CHT PAM inactive, H9c2 TAG inh 57, beta cell repl inactive, CHT block inactive and H9c2 TAG conf 41.
Screening c1ccc(C[n+]2cccc3c4ccccc4ccc32)cc1 returned CHT PAM 6.4, beta cell repl inactive, CHT block inactive, CHT activ conf 77 and HEK293 MP dye -75.
`Cc1cccc2c(N=Nc3ccc(S(=O)(=O)Nc4ccc(Cl)cc4)cc3[N+](=O)[O-])c(O)[nH]c12` gave CHT PAM inactive, H9c2 TAG inh 54.0, beta cell repl inactive, CHT block inactive and H9c2 TAG conf 51.0.
`CCOc1ccccc1-n1c(SCC(=O)Nc2nccs2)nnc1-c1ccoc1C` gave CHT PAM inactive, H9c2 TAG inh inactive, beta cell repl inactive, CHT block inactive, CHT activ conf inactive and HEK293 MP dye inactive.
For CC(=O)Nc1ccc(C=NNc2ccc([N+](=O)[O-])cc2S(=O)(=O)Nc2ccccc2C(=O)O)cc1 the results were H9c2 TAG inh inactive and beta cell repl inactive.
Screening CCOC(=O)c1cc(-c2ccncc2)nc2c1c(C)nn2-c1ccccn1 returned CHT PAM 7.7, H9c2 TAG inh 68, beta cell repl inactive, CHT block inactive, CHT activ conf 30, HEK293 MP dye -20 and H9c2 TAG conf 43.
CCCCC1SC(N)=NC1=O (centres undefined) was read as H9c2 TAG inh inactive.
CCOC(=O)C(C)Sc1cc(CS(=O)(=O)c2ccccc2)nc(-c2ccccc2)n1 (centres undefined) was read as CHT PAM 7.7, beta cell repl inactive, CHT block inactive, CHT activ conf inactive and HEK293 MP dye inactive.
Screening COc1ccc(C2=NS(=O)(=O)N(C)C(C(=O)N3CCC(C)CC3)=C2)cc1 returned CHT PAM inactive, H9c2 TAG inh inactive, beta cell repl inactive and CHT block inactive.
Screening Cc1nn(-c2ccccc2)c2c1CC(=O)Nc1ccccc1-2 returned H9c2 TAG inh 73.9 and H9c2 TAG conf 86.9.
For COC(=O)c1cc(C(=O)N2CCN(c3cccc(Cl)c3)CC2)cc([N+](=O)[O-])c1 the results were CHT PAM 7.6, H9c2 TAG inh 63, beta cell repl inactive, CHT block inactive, CHT activ conf 33, HEK293 MP dye inactive and H9c2 TAG conf 56.
For CCc1n(CC(O)COC2CCCCC2)c2ccccc2[n+]1C (centres undefined) the results were CHT PAM inactive, H9c2 TAG inh inactive, beta cell repl inactive and CHT block inactive.
`COc1ccc(C)c(NC(=O)NCCc2cnc[nH]2)c1` gave CHT PAM inactive, beta cell repl inactive and CHT block inactive.
CN1C(C(=O)N2CCc3ccccc3C2)=CC(c2ccc(F)cc2)=NS1(=O)=O was read as CHT PAM 6.7, beta cell repl inactive, CHT block inactive, CHT activ conf 13 and HEK293 MP dye inactive.
Screening COc1ccc(CCC(=O)OCC(=O)Nc2sccc2C(N)=O)cc1 returned H9c2 TAG inh inactive and beta cell repl inactive.
For CCN(CC)CCCNC(=O)CCn1nc(-c2ccccc2)ccc1=O the results were CHT PAM inactive, beta cell repl inactive and CHT block inactive.
For COc1ccc(NCc2nc3ccccc3n2CCOc2ccccc2)cc1 the results were CHT PAM 6.38, beta cell repl inactive, CHT block inactive, CHT activ conf 23.7 and HEK293 MP dye inactive.
Screening CCOC(=O)c1cccc2c1-c1ccccc1/C2=N/O returned CHT PAM inactive, beta cell repl inactive and CHT block inactive.
For NC(=S)NN=C1c2cc(Cl)ccc2-c2c1cc(Cl)cc2[N+](=O)[O-] the results were H9c2 TAG inh inactive.
CCN(CC)CCNC(=S)Nc1ccc2nc(N3CCCC3)cc(C)c2c1 was read as CHT PAM inactive, beta cell repl inactive and CHT block inactive.
Cc1cc[n+](-c2ccccc2)c2ccccc12 was read as CHT PAM 7.02, H9c2 TAG inh inactive, beta cell repl inactive, CHT block inactive, CHT activ conf 31.9 and HEK293 MP dye -44.4.
For COc1cc(CNC(=O)Nc2nc(C(N)Cc3ccc(C(F)(F)F)cc3)cs2)cc(OC)c1OC (centres undefined) the results were H9c2 TAG inh 76 and H9c2 TAG conf 88.
